# Laboratory results: PubChem BioAssay
# The source made the active and inactive calls. Unless noted, no stated cut-off is given here; in the data, active means inhibition above about 28%; inactive means the rest.
# How the values were obtained:
# [1] = StAR promoter reporter inhibitors, counter-screen for LRH-1 inverse agonist project, cell-based, luminescence, high throughput (AID 651611); details: StAR promoter luciferase reporter counterscreen, at 3.6 µM, stronger effect = higher value
# [2] = biological target: Nuclear receptor subfamily 5 group A member 2 (Homo sapiens) (UniProt O00482); test: NR5A2 activity suppression in reporter cells – cell-based, luminescence, confirmation (AID 651613; in the data active means inhibition above about 42%;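 further: HEK293T cells co-transfected with LRH-1 and StAR promoter luciferase reporter; 0% = vehicle wells and 100% = parental cells lacking receptor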); details: cell-based LRH-1 luciferase reporter, inverse agonism; at 3.6 µM; stronger effect = higher value
# Sequence of Nuclear receptor subfamily 5 group A member 2 (Homo sapiens) (O00482 whole entry, looked up): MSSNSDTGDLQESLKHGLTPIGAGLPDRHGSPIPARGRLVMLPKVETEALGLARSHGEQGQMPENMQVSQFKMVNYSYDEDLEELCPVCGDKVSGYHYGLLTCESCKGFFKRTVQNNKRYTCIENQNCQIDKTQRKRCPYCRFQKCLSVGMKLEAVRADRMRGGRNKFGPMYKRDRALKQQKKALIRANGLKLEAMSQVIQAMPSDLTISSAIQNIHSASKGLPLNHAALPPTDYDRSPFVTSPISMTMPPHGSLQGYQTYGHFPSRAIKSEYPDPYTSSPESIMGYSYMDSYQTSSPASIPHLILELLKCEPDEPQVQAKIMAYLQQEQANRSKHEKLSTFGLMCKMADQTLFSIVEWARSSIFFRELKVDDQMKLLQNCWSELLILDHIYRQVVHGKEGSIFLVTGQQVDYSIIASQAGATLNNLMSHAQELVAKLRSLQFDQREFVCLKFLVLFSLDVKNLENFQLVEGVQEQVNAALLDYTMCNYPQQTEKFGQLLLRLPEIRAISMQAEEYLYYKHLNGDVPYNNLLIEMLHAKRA
# [3] = biological target: Steroidogenic factor 1 (Homo sapiens) (UniProt Q13285); test: inverse agonism at SF1 nuclear receptor – cell-based, luminescence, high throughput, counter-screen for LRH-1 inverse agonist project (AID 651614; in the data active means inhibition above about 44%;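 further: cells cotransfected with StAR promoter reporter and SF1 expression vector; 0% = vehicle on cells with receptor and 100% = vehicle on cells lacking receptor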); details: cell-based SF1 luciferase reporter, at 3.6 µM, stronger effect = higher value
# Sequence of Steroidogenic factor 1 (Homo sapiens) (Q13285 whole entry, looked up, the tested form may be a part): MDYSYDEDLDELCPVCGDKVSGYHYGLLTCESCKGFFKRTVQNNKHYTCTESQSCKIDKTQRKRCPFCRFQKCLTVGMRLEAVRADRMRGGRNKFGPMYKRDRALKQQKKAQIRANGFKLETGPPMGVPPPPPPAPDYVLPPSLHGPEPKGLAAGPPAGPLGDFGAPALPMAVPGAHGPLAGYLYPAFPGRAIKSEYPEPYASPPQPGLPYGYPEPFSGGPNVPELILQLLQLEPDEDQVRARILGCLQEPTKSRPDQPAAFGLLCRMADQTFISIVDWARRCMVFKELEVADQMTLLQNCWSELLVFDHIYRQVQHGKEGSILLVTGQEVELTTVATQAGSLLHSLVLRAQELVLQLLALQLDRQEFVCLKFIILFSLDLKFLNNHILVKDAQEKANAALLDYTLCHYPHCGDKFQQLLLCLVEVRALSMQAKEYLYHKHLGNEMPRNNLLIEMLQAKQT
# [4] = compounds suppressing VP16-driven luciferase signal – cell-based, luminescence, high throughput, counter-screen for LRH-1 inverse agonist project (AID 651615; in the data active means inhibition above about 33%); details: Gal4-VP16 luciferase reporter cells, at 3.6 µM, stronger effect = higher value
Compound,inhibition [1],inhibition [2],inhibition [3],inhibition [4]
COc1cccc2c1C1COC3C4CC(C(=O)O)C(C(C2)N13)N4C (configuration not stated),29.8% (active),45.4% (active),72.3% (active),-10.2% (inactive)
CCCOc1ccc(N)cc1N,11.1% (inactive),21.4% (inactive),27% (inactive),-3.38% (inactive)
Cc1cc(/C=N/NC(N)=S)c(C)n1-c1ccc(Cl)c(Cl)c1,7.41% (inactive),44.5% (active),39.2% (inactive),22.5% (inactive)
Nc1ccc(Oc2ccc(Cl)cc2)cc1,1.47% (inactive),35.2% (inactive),31% (inactive),-7.96% (inactive)
Cc1ccc(NC(=O)CSc2ccc3c(c2)OCCO3)c(O)c1,11.1% (inactive),54.6% (active),46.5% (active),35.5% (active)
CCn1c2ccccc2c2cc(/C=N/n3cn[nH]c3=S)ccc21,4.27% (inactive),28.1% (inactive),34.3% (inactive),-3.24% (inactive)
Cc1no[n+]([O-])c1COc1ccc(/C=C2\NC(=S)NC2=O)cc1,-5.62% (inactive),48.3% (active),45.9% (active),-19.4% (inactive)
NC(=O)C1CCN(C(=O)COc2ccc3c4c(c(=O)oc3c2)CCC4)CC1,5.21% (inactive),42.7% (active),36.4% (inactive),-10.9% (inactive)
CCOCC(=O)Nc1ccc([N+](=O)[O-])cc1C,9% (inactive),59.1% (active),57.7% (active),4.94% (inactive)
CC(C)(C)C(=O)N1CCN(c2ccc(NC(=O)c3ccc([N+](=O)[O-])o3)cc2)CC1,11.1% (inactive),59.7% (active),68.6% (active),-12.6% (inactive)
CC(=O)N1CCc2c(sc(NC(=O)CCS(=O)(=O)c3ccc(C)cc3)c2C#N)C1,11.7% (inactive),52.5% (active),43.6% (active),-1.4% (inactive)
CCOc1ccc(NC(=O)CN2CCN(C3c4ccccc4-c4ccccc43)CC2)cc1,9.85% (inactive),66.5% (active),60.1% (active),-0.77% (inactive)
COc1cc(C(=O)OCC(=O)Nc2ccc(N3CCOCC3)cc2)ccc1OCC(C)C,14.1% (inactive),54.5% (active),65.5% (active),-7.28% (inactive)
O=C(NCCCNc1ccc([N+](=O)[O-])cc1)C(F)(F)F,9.72% (inactive),54.9% (active),52.4% (active),-18.2% (inactive)
O=C(COC(=O)c1ccc(S(=O)(=O)N2CCCC2)cc1)Nc1ccc(N2CCOCC2)cc1,18.1% (inactive),48.5% (active),57.4% (active),-7.59% (inactive)
CC(=O)N1CCN(c2cc(N3CCCC3)c(F)cc2[N+](=O)[O-])CC1,2.68% (inactive),57.4% (active),48.7% (active),-0.47% (inactive)
CCn1c(=S)sc2c(=O)n(CC(=O)Nc3ccc(OC)c(Cl)c3)c(C)nc21,6% (inactive),33.4% (inactive),24.9% (inactive),4.75% (inactive)
CC(C)C(=O)N1CCN(c2ccc(NC(=O)c3ccc([N+](=O)[O-])o3)cc2)CC1,8.38% (inactive),59.5% (active),60.5% (active),-4.74% (inactive)
Cc1ccc(Sc2ccc(NC(=O)CCl)cc2)cc1C,0.02% (inactive),52.6% (active),56.5% (active),-14.4% (inactive)
CSc1nc(SCC(=O)NCc2ccco2)c2c3c(sc2n1)COC(C)(C)C3,6.43% (inactive),54.7% (active),57.6% (active),3.39% (inactive)
COc1ccc(OC)c(/C=N/N=C2\SCC(=O)N2Cc2ccco2)c1,10.7% (inactive),57.4% (active),45.7% (active),5.2% (inactive)
C=CCNc1sc(C(=O)c2ccccc2)c(N)c1C#N,13.8% (inactive),43.6% (active),47.7% (active),6.37% (inactive)

Compound,inhibition [1],inhibition [2],inhibition [3],inhibition [4]
CC1=C(n2nnc([N+](=O)[O-])n2)C(c2cccnc2)C(C#N)=C(N)O1 (configuration not stated),6.01% (inactive),17.6% (inactive),21.5% (inactive),-0.44% (inactive)
CCOc1ccc2c(c1)sc(N)[n+]2Cc1cc(C)cc2cccnc12,30.7% (active),56.2% (active),32.1% (inactive),39.5% (active)
O=C(Nc1cc(C(F)(F)F)cc(C(F)(F)F)c1)O[C@@H]1c2ccccc2[C@@H]2Cc3csc[n+]3[C@H]12,15.6% (inactive),60% (active),58.4% (active),4.96% (inactive)
CC(=O)N1CCc2c(sc(NC(=O)c3ccc([N+](=O)[O-])o3)c2C#N)C1,-28.6% (inactive),36% (inactive),43.8% (active),-119% (inactive)
COc1cccc(-c2cc(C(=O)Nc3ccncc3)c3ccccc3n2)c1,9.54% (inactive),35.2% (inactive),39.4% (inactive),-5.71% (inactive)
CCOc1ccc(Cc2nnc(SCC(=O)Nc3ccc(C(C)=O)cc3)[nH]c2=O)cc1,1.5% (inactive),52% (active),40.9% (inactive),-7.62% (inactive)
CC(=O)c1ccc(NC(=O)CSc2nc3[nH]ncc3c(=O)[nH]2)cc1,-0.97% (inactive),61.5% (active),50.8% (active),-6.29% (inactive)
CCOC(=O)c1cccc(C2=CC(=O)CC(C)(C)C2)c1,1.21% (inactive),46.3% (active),48.8% (active),-12% (inactive)
CCOc1ccc(NC(=O)COC(=O)c2cc([N+](=O)[O-])ccc2N2CCOCC2)cc1,6.26% (inactive),55.9% (active),50.6% (active),-1% (inactive)
CCCc1cc(=O)oc2c(C)c(OCC(=O)NCCN3CCOCC3)ccc12,6.59% (inactive),43.8% (active),46.3% (active),-19.2% (inactive)
CCOc1ccc(OCCN2C(=O)NC(Cc3c[nH]c4ccccc34)C2=O)cc1 (configuration not stated),13.2% (inactive),54.9% (active),58.2% (active),4.66% (inactive)
COc1ccc(-n2c(SCC(=O)NCc3ccco3)nc3sc4c(c3c2=O)CCN(C)C4)cc1,-6.62% (inactive),-2.89% (inactive),11% (inactive),-5.24% (inactive)
On1ccccc1=S,86.8% (active),83.1% (active),82.3% (active),87.5% (active)
Cc1cccc(NC(=O)COC(=O)c2cccs2)c1C,0.76% (inactive),52.7% (active),56.8% (active),9.54% (inactive)
O=C(Nc1ccc(N2CCN(C(=O)c3cccs3)CC2)cc1)c1ccc([N+](=O)[O-])o1,43.4% (active),67.3% (active),70.4% (active),7.47% (inactive)
O=[N+]([O-])c1ccc(N2CCCCC2)cc1N1CCOCC1,18% (inactive),54.3% (active),54.9% (active),-5.18% (inactive)
CCOc1cc(/C=N/n2nnnc2N)ccc1OCc1c(C)no[n+]1[O-],12.5% (inactive),53.2% (active),56.4% (active),-7.92% (inactive)
O=C(c1ccoc1)N1CCN(c2cc(-c3ccco3)nc3cc(-c4ccccc4)nn23)CC1,46.1% (active),50.1% (active),48% (active),19.7% (inactive)
CN1C=C/C(=C\c2cc[n+](C)c3ccccc23)c2ccccc21,28.6% (active),108% (active),46.8% (active),81.4% (active)
Cc1nn(CC(=O)Nc2ccc(N3CCOCC3)cc2)c(C)c1Cl,-2.18% (inactive),44.3% (active),29.8% (inactive),-1.64% (inactive)
COc1ccc(NS(=O)(=O)c2cccc(NC(=O)c3ccc(Cl)nc3)c2)cc1,37.9% (active),63.3% (active),66% (active),55.4% (active)
